In the library only some 1.7% were active in any assay of this set; here they are far more common.
Vif inh: inhibitors of HIV Vif; inhibition, % at 7.49 µM; 340,000 compounds, 0.35% hits; HEK293T cells, Vif self-association by quenched fluorescence, imaging, 24 h; in the data active = inhibition above about 50%, passing the limit was not always enough
CFTR F508del cor: correctors of CFTR F508del function in bronchial epithelial cells. CFBE cells, YFP halide quenching; stimulated with forskolin plus potentiator P3; % fluorescence drop versus neutral controls. activity (quench increase), % at 7.58 µM. 350,000 compounds, 0.36% hits;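 active = mean added fluorescence quench of at least 8% versus neutral control, with both replicates also reaching 8%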;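 also: cells transiently co-express mutant CFTR-F508del with the halide-sensitive YFP; corrector assay measuring rescue of mutant channel to the surface after 24 h compound exposure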
FGF22 binding: shifts melting point of recombinant human FGF22 | 340,000 compounds, 1.5% hits | Q9HCT0 | recombinant FGF22 thermal shift, SYPRO orange fluorescence; percent of sucrose octasulfate shift, DMSO zero | activity (Tm shift, normalised), % at 9.99 µM | AID 651658;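 active = mean Tm shift, scaled 0 neutral to 100 positive control, at about 1.3% or above, every replicate too, limit read from the data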
Target sequence (Q9HCT0 whole entry, looked up): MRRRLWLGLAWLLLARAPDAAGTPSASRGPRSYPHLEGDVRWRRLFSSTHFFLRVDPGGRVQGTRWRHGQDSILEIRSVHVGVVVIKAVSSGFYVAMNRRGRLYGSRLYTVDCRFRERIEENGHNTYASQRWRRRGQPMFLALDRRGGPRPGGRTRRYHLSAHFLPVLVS
Active calls of the source: *.

Results for Cc1ccc2nc(SC(C)C(=O)N3CC(C)OC(C)C3)[nH]c2c1 (stereo not drawn) ?
Vif inh: -9.3; CFTR F508del cor: 3.2; FGF22 binding: 43.0*

How did CC=Cc1ccc2n(c1=O)C[C@@H]1[C@@H](CO)[C@H](C(=O)N[C@@H](C)c3ccccc3)N(C(=O)c3cnccn3)[C@H]21 (mixture of isomers) do in these assays?
FGF22 binding: -0.3

What do the screens show for `CCNC(=O)C[C@@H]1CC[C@@H]2[C@H](COC[C@H](O)CN2C(=O)c2cccnc2)O1`?
CFTR F508del cor: -0.9; FGF22 binding: 0.0

What do the screens show for `O=C(O)c1cc(=O)n(Cc2ccccc2)c(=O)[nH]1`?
Vif inh: -7.6; CFTR F508del cor: -2.4; FGF22 binding: -0.3

How did COc1nc(N)nc(NC(=O)c2cccs2)c1N=O do in these assays?
Vif inh: 19.3; CFTR F508del cor: 11.2*; FGF22 binding: -0.1

How did C=CCC(=O)OCCCCCCOc1ccc(C(=O)O)cc1 do in these assays?
Vif inh: -4.5

What do the screens show for `C[C@H](NC(=O)C[C@H]1C[C@H]2c3cc(N(C)C)ccc3O[C@H]2[C@@H](CO)O1)c1ccccc1`?
CFTR F508del cor: -2.5; FGF22 binding: -0.1

What do the screens show for `O=C(NCc1ccccc1)C1Cc2c(-c3ccc(Cl)cc3)ccnc2O1` (stereo not drawn)?
Vif inh: 6.2; CFTR F508del cor: 9.2*; FGF22 binding: -0.4

Results for CC(C)NC(=O)N(C)C[C@@H]1OCCCC[C@H](C)Oc2ccc(NC(=O)C3CCCCC3)cc2C(=O)N([C@@H](C)CO)C[C@H]1C ?
CFTR F508del cor: 1.1; FGF22 binding: 0.2

Results for Clc1ccc(-c2nnc(CNC3CC3)o2)cc1 ?
Vif inh: -0.1; CFTR F508del cor: 0.0; FGF22 binding: 43.3*

Results for COCC(=O)N(C)C[C@@H]1Oc2ncc(-c3ccccc3C)cc2C(=O)N([C@@H](C)CO)C[C@H]1C ?
CFTR F508del cor: -3.4; FGF22 binding: 0.1

How did Cc1ccc(Nc2nc(N)c(C#N)c(CC#N)c2C#N)cc1 do in these assays?
Vif inh: -8.6; CFTR F508del cor: -1.7; FGF22 binding: 44.0*

What do the screens show for `CC(OC(=O)c1ccccc1C(=O)O)c1ccccc1` (stereo not drawn)?
Vif inh: 52.5*; CFTR F508del cor: -1.7; FGF22 binding: 0.1

Results for CN1C(=O)c2cc(NC(=O)Cc3ccccc3)ccc2OC[C@H]2O[C@@H](CC(=O)O)CC[C@@H]21 ?
CFTR F508del cor: 0.3

What do the screens show for `CCNC(=O)[C@@H]1[C@@H](CO)[C@@H]2Cn3c(ccc(-c4cccnc4)c3=O)[C@H]1N2Cc1ccccc1`?
CFTR F508del cor: 0.1; FGF22 binding: -0.1

What do the screens show for `CCOc1ccccc1NC(=O)CC1SC(=N)N(c2ccccc2)C1=O` (stereo not drawn)?
CFTR F508del cor: 14.9*; FGF22 binding: 42.1

How did COc1ccc(NC(=O)Nc2ccc3c(c2)C(=O)N([C@@H](C)CO)C[C@H](C)[C@H](CN(C)S(=O)(=O)c2ccc(F)cc2)O3)cc1 do in these assays?
CFTR F508del cor: 0.8; FGF22 binding: 0.0

How did COc1ccccc1CNC(=O)C[C@H]1CC[C@H]2[C@@H](COc3ccc(NC(=O)c4ccno4)cc3C(=O)N2C)O1 do in these assays?
CFTR F508del cor: 2.6; FGF22 binding: 0.1

How did CC(C)NC(=O)N(C)C[C@H]1OCCCC[C@@H](C)Oc2ccc(NC(=O)Nc3ccc(F)cc3)cc2C(=O)N([C@@H](C)CO)C[C@H]1C do in these assays?
CFTR F508del cor: 0.0; FGF22 binding: 0.0

What do the screens show for `C[C@@H]1CCCCO[C@H](CN(C)C(=O)Nc2ccccc2)[C@H](C)CN([C@H](C)CO)C(=O)c2cc(NC(=O)CCC(F)(F)F)ccc2O1`?
CFTR F508del cor: 0.3; FGF22 binding: -0.1

How did Cc1ccc(OCc2nnc(N)s2)cc1 do in these assays?
Vif inh: 2.4; CFTR F508del cor: 0.3; FGF22 binding: 43.6*

What do the screens show for `CS(=O)(=O)N1CC(=O)N2[C@H](C1)[C@H](c1ccc(C#Cc3ccc(F)cc3)cc1)[C@@H]2CO`?
CFTR F508del cor: 10.3*; FGF22 binding: 0.1

What do the screens show for `N#C/C(=C/c1ccc(-c2ccc([N+](=O)[O-])cc2)o1)C(=O)Nc1nc(-c2cccs2)cs1`?
Vif inh: 18.8; CFTR F508del cor: 2.3; FGF22 binding: 0.3

What do the screens show for `COc1ccccc1C#Cc1ccc([C@@H]2[C@H]3CN(C(=O)C4CCC4)CCCCN3[C@H]2CO)cc1`?
CFTR F508del cor: 0.1; FGF22 binding: -0.8

What do the screens show for `COc1cc(C2C(C#N)=C(N)Oc3n[nH]c(-c4cccnc4)c32)ccc1OCC(N)=O` (stereo not drawn)?
Vif inh: 0.8; CFTR F508del cor: -0.4; FGF22 binding: -0.1

High-throughput results as filed in PubChem.
